Assay results from PubChem BioAssay AID1220 (Sanford-Burnham Center for Chemical Genomics, 2008).
Among all 190,000 compounds or so, about 1,300 (0.68%) were called active. Shown is part of a subset that was picked to be rich in actives. Unmarked numbers belong to inactive results. Rule as the data show it: active = inhibition above about 50%; inactive = the rest.

molecular target: Mannose-6-phosphate isomerase (Homo sapiens) (UniProt P34949); test: human PMI inhibitors, high substrate, primary screen, biochemical, fluorescence intensity, high mannose 6-phosphate (AID 1220); settings: recombinant PMI enzyme, coupled fluorescence intensity; at 20 µM; stronger effect = higher value
Sequence (P34949 whole entry, looked up): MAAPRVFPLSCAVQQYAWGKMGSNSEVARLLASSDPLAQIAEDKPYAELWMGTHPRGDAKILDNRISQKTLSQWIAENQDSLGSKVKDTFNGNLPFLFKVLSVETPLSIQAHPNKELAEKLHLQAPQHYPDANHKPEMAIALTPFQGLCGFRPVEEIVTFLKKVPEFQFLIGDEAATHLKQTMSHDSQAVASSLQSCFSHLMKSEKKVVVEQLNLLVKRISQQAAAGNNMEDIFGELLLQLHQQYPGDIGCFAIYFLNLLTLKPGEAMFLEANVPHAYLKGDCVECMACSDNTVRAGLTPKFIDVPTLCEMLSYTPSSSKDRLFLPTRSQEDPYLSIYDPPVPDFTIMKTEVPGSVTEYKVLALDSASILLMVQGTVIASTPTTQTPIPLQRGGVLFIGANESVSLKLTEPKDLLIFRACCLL

Row | SMILES | inhibition
1 | Cc1ccc(N2C(=O)NC(NC(=O)C(C)(C)C)(C(F)(F)F)C2=O)cc1 (configuration not stated) | 4.9%
2 | Cc1ccc2cccc(OCCOCCOc3ccccc3Br)c2n1 | 35.7%
3 | COc1cc(/C=N/NC(=O)CC2(C)OCCCO2)ccc1OCc1ccc(Cl)cc1Cl | 51.1% (active)
4 | CCCOc1ccc(S(=O)(=O)n2cc(Br)c(=O)[nH]c2=O)cc1 | -4.8%
5 | COc1ccc(NC(C)=O)cc1NC(C)C(=O)Nc1ccc(F)cc1 (configuration not stated) | 7%
6 | CCN1C(=O)C(F)(CC)C(=O)c2ccccc21 (configuration not stated) | 4.2%
7 | O=C(CSCc1nc2ccccc2[nH]1)Nc1ccc(Oc2ccccc2)cc1 | 10.1%
8 | Nc1cc(Cl)ccc1N1CCOCC1 | -3.8%
9 | CC(C)c1ccc(CNC(=O)C(=O)Nc2nccs2)cc1 | -3.8%
10 | CNCc1ccccc1Sc1cccc(O)c1 | -1.7%
11 | CCNC(=O)CC1C(=O)N(CC)C(=S)N1NC(=O)c1cccnc1 (configuration not stated) | -4.7%
12 | COc1cccc(C2=NCCc3cc4c(cc32)OCO4)c1OC | 1.3%
13 | COC(=O)c1cccc(C(=O)Nc2ccc(F)cc2)n1 | 2.8%
14 | c1ccc2c3c(cc(N4CCOCC4)c2c1)OC1(N2CCOCC2)CCCCC1O3 (configuration not stated) | 60.5% (active)
15 | CCOc1cc(NC(=S)NCCCN2CCOCC2)c(OCC)cc1NC(=O)c1cccc(F)c1 | 49.5%
16 | COc1ccc(/C=C(\C#N)C(=O)NCCc2ccccc2)cc1OCc1ccccc1 | -4.6%
17 | COC(=O)c1[nH]c2ccccc2c1NC(=O)CNC1CCCCC1 | 11.8%
18 | O=C(O)CCN1C(=O)/C(=C/c2ccc(-c3nc4ccccc4s3)o2)SC1=S | 54.7% (active)
19 | O=C(c1ccccc1)c1cc2c(cc1[N+](=O)[O-])OCCO2 | 10.9%
20 | COc1cc(/C=C2\CC/C(=C\c3cc(OC)c(OC)c(OC)c3)C2=O)cc(OC)c1OC | 11.2%
21 | Cc1c(CN2CCCCC2)c(O)n(CCCO)c(=O)c1C#N | 52.1% (active)
22 | CCOC(=O)c1c(C)oc2cc(Br)c(OC(=O)N3CCOCC3)cc12 | 11.1%
23 | O=C(O)c1cccc(NC2=C(Cl)C(=O)c3ccccc3C2=O)c1 | 39.9%
24 | O=C(NCc1ccncc1)C1=NN(c2ccccc2)C(=O)CC1 | -91.4%

Row | SMILES | inhibition
25 | Cn1nc(-c2ccc(C(=O)O)cc2)c2ccccc2c1=O | -4.7%
26 | NC(=O)Cc1c[nH]c2cccc(O)c12 | 44.8%
27 | O=C(Nc1cccc2nsnc12)c1ccc(-c2ccc(Br)cc2)o1 | 50.3% (active)
28 | Cc1ccnc(NS(=O)(=O)c2ccc(NC(=O)C3COc4ccccc4O3)cc2)n1 (configuration not stated) | -9.4%
29 | COc1cc2nc(CN3CCC(Cc4ccccc4)CC3)[nH]c(=O)c2cc1OC | -12.9%
30 | COc1cc(/C=C(\C#N)c2nc3ccccc3[nH]2)cc(Br)c1OCc1ccc(F)cc1 | 19.3%
31 | Cc1ccc2[nH]c(=O)c(-c3nc4cc(C)ccn4c3NCc3ccco3)cc2c1 | 53.7% (active)
32 | O=C(Cc1ccc(Cl)c(Cl)c1)Nc1cccc2ncccc12 | 8.6%
33 | CCCC(=O)Nc1ccccc1N1CCN(C(=O)C(C)C)CC1 | -0.1%
34 | NC(=O)c1c(NC(=O)c2cc3ccccc3o2)sc2c1CCC2 | 2.2%
35 | CCCn1c(=O)c2c(nc(Br)n2CCC)n(C)c1=O | -0.3%
36 | CCOc1ccc(N2C(=O)/C(=C/c3ccc(C)o3)N(C)C2=S)cc1 | 43.2%
37 | CC(=O)c1ccc(N2CCN(C(=O)Nc3ccc(C)cc3)CC2)cc1 | -1.7%
38 | O=C(Cn1ccccc1=O)c1ccc(Cl)cc1 | -5.5%
39 | Cn1c(CN2CCCC2)nc2cc(NC(=O)c3cccs3)ccc21 | -21.8%
40 | O=C(OCC(=O)N1CCCCC1)c1ccccc1SCC(=O)N1CCCCC1 | -4%
41 | CCCCC1(Cc2ccc(OC)c([N+](=O)[O-])c2)C(=O)N(c2ccccc2)N(c2ccccc2)C1=O | 11%
42 | CC(C(=O)N1CCCc2c1c(=O)oc1ccc(O)cc21)N1CCc2ccccc2C1 (configuration not stated) | 69% (active)
43 | CCOC(=O)c1ccc(CC(=O)c2ccc(O)cc2O)o1 | -31.2%
44 | O=C(Nc1cccn2ncnc12)C(F)(F)F | -1.2%
45 | COc1ccc(C(=O)NC(=S)NNC(=O)c2ccc(NC(=O)C(C)C)cc2)cc1 | -10.9%
46 | CCOC(=O)C(Cc1ccccc1)c1ccnc2nc(N)nn12 (configuration not stated) | -9.3%
47 | COC(=O)c1oc2ccccc2c1NC(=O)CN1CCCC1 | 6.8%
48 | Cc1c(NC(=O)CN2c3cccc4cccc(c34)S2(=O)=O)c(=O)n(-c2ccccc2)n1C | 5%

Row | SMILES | inhibition
49 | CCN(CC)c1ccc(C=Nc2cc(C)ccc2C)c(O)c1 | 58.3% (active)
50 | Cc1cc(S(=O)(=O)n2cnc3ccccc32)c(C)cc1Cl | -20.1%
51 | CCOC(=O)c1c(-c2ccc(C)s2)csc1NC(=O)c1cccs1 | -3.8%
52 | Cc1[nH]c2ccccc2c1/C=C/C(=O)c1ccccc1 | 3.9%
53 | COc1ccc(CNn2c(-c3cccs3)nc3ccccc3c2=O)cc1OC | 8%
54 | Cc1cc(C)nc(NC(=O)c2csnn2)c1 | -2.9%
55 | CNC(=O)C(=O)NCCCN1CCOCC1 | -4.4%
56 | C1CCCN(c2nc3nonc3nc2N2CCCCCC2)CC1 | -3.2%
57 | CCOC(=O)N1CCN(C(=O)CS(=O)(=O)c2cn(Cc3ccccc3Cl)c3ccccc23)CC1 | 3.6%
58 | O=C(COC(=O)c1ccccc1[N+](=O)[O-])c1ccc(C2CCCCC2)cc1 | -0.8%
59 | Cc1ccc2ncccc2c1N | 63.7% (active)
60 | CCOc1cc2[nH]c(=O)n(CCCN3CCN(c4ccc(OC)cc4)CC3)c(=O)c2cc1OCC | 21.4%
61 | O=C(Nc1nc(-c2ccc(Cl)cc2)cs1)NC1CCCCC1 | -7.6%
62 | COc1ccc(OC)c(NC(=S)NCC(c2cccnc2)N2CCOCC2)c1 (configuration not stated) | 2.4%
63 | Cn1c(CNc2ccccc2O)nc2ccccc21 | 61.3% (active)
64 | COc1cc(C)c(Cl)cc1S(=O)(=O)NCCCN1CCOCC1 | 2%
65 | COc1cc(/C=C2\CCc3ccccc3C2=O)cc(OC)c1OC | 23.9%
66 | CC(C)=CC(=O)N1CCCc2ccccc21 | 10.1%
67 | Cc1ccc(S(=O)(=O)N2CCOCC2)cc1NC(=O)CN1CCN(c2ccc(O)cc2)CC1 | 53.9% (active)
68 | CNc1nc2[nH]c(=O)c3c(c2s1)OC(N)=C(C#N)C3c1cccc(F)c1 (configuration not stated) | 54.7% (active)
69 | Cc1ccsc1/C=C/c1ccc2cccc(O)c2n1 | -8.2%
70 | O=[N+]([O-])c1ccc(N2CCOCC2)cc1SCc1ccco1 | 68.5% (active)
71 | Cc1[nH]c2ccccc2c1/C=N/n1cnnc1 | -4.2%
72 | O=C(NO)c1cc(OCC(F)(F)F)ccc1OCC(F)(F)F | -2.8%
